From PubChem
The list is not random: actives were taken first. Their share in the collection is about 2.9%.
DNA FID counter: compounds displacing fluorescent DNA intercalator, primary screen, artefact control for HCV NS3 helicase inhibitor project, biochemical, FID fluorescence; DNA fluorescent intercalator displacement; inhibition, % at 7.9 µM; 290,000 compounds, 0.17% hits; AID 1845, 2009; in the data active = inhibition above about 37%;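 also: 0% = vehicle and 100% = reference compound; higher means more ethidium bromide displaced from hairpin DNA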
dFosB activator: activators of delta FosB homodimer, primary screen, biochemical, fluorescence polarization, TAMRA-CDK5 oligo, single point; Protein FosB (Mus musculus), P13346; purified delta FosB; percent of positive-control signal above neutral wells; activation, % at 25 µM; 340,000 compounds, 0.99% hits;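 active = mean activation above about 17%, with every replicate also reaching it, limit read from the data, passing the limit was not always enough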
Target sequence (P13346 whole entry, looked up): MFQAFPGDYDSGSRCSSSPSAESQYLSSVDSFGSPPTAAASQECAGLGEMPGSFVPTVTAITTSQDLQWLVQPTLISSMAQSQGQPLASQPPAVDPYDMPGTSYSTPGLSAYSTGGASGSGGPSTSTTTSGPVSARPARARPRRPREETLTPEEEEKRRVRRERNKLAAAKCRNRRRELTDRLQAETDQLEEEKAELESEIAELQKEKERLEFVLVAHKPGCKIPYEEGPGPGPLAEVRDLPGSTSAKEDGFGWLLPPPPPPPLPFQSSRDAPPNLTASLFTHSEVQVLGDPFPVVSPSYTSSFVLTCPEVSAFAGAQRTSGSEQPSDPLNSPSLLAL
MEKK2mut PB1 HTS: MEK5 binding signal on mutant MEKK2 PB1, primary screen, biochemical, multiplex bead flow cytometry, Alexa488-MEK5; Alexa488-MEK5 binding to MEKK2 mutant; 290,000 compounds, 0.35% hits; percent response, % at 10 µM; in the data active = percent response above about 24%, passing the limit was not always enough
MEKK3 PB1 HTS: modulators of MEKK3-MEK5 PB1 binding, primary screen, biochemical, wildtype MEKK3, multiplex bead flow cytometry, Alexa488-MEK5; Mitogen-activated protein kinase kinase kinase 3 (Homo sapiens), Q99759; bead-based flow cytometry, Alexa488-MEK5 binding to MEKK3; actives lie on both sides; 0 = blocked by unlabeled MEK5, 100 = vehicle; binding response (% of control), % at 10 µM; 290,000 compounds, 1.4% hits;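 active = binding response more than 3 SD above or below the average of its plate-row segment, actives on both sides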;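 also: Alexa488 bead fluorescence after subtracting the streptavidin-only scavenger bead signal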
MEKK2wt PB1 HTS: modulators of MEK5 binding to wildtype MEKK2, primary screen, biochemical, multiplex bead flow cytometry, Alexa488-MEK5 | AID 1531, 2009 | binding response (% of control), % at 10 µM | Alexa488-MEK5 binding to MEKK2 WT; actives lie on both sides | 290,000 compounds, 1.1% hits; in the data active = binding response below about 67% or above about 130%
MEKK2wt confirm: modulators of MEK5 binding to wildtype MEKK2, confirmation, biochemical, single concentration, multiplex bead flow cytometry. AID 1892, 2009. Alexa488-MEK5 binding to MEKK2 WT; actives lie on both sides. shares compounds with MEKK3 PB1 HTS. binding response (% of control), % at 10 µM. 5,900 compounds, 2.4% hits; in the data active = binding response below about 16% or above about 210%; inactive = in between
MEKK2mut confirm: mutant MEKK2 PB1-MEK5 binding signal retest – biochemical, single concentration, multiplex bead flow cytometry, confirmation. percent response, % at 10 µM. 5,900 compounds, 2% hits. shares compounds with MEKK3 PB1 HTS. Alexa488-MEK5 binding to MEKK2 mutant. AID 1893, 2009; in the data active = percent response mostly above about 71%, no sharp cut-off; inactive = mostly below about 38%;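 also: higher means compound restores mutant binding toward wildtype level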
MEKK3 confirm: MEKK3 wild-type PB1 binding to MEK5, inhibitors, confirmation, biochemical, bead multiplex flow cytometry, single concentration, wildtype | shares compounds with MEKK3 PB1 HTS | Alexa488-MEK5 binding to MEKK3; active compounds read low | binding response (% of control), % at 10 µM | 5,900 compounds, 1.8% hits;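 active = binding response below 72% of control, or above a set upper limit, though filed actives all read lower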;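 also: 100% = DMSO only wells and 0% = binding blocked by excess unlabeled MEK5; lower values mean stronger disruption of MEK5 binding to MEKK3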
* marks the source's active call; other numbers are inactive results; [ ] = remark or other dose.

CCN(CC)C(=O)c1ccc(NC(=O)C2=C(C)OCCS2)cc1 was read as DNA FID counter -13, dFosB activator 7, MEKK2mut PB1 HTS 6, MEKK3 PB1 HTS 107 and MEKK2wt PB1 HTS 108.
CCOc1ccc(N2C(=O)/C(=C/c3ccco3)C(=O)NC2=S)cc1 was read as DNA FID counter -24, dFosB activator -17, MEKK2mut PB1 HTS 0, MEKK3 PB1 HTS 104 and MEKK2wt PB1 HTS 100.
CN1/C(=C\C=C2C(=O)NC(=S)NC2=O)C(C)(C)c2ccccc21 was read as DNA FID counter -9, dFosB activator -105, MEKK2mut PB1 HTS -6, MEKK3 PB1 HTS 106 and MEKK2wt PB1 HTS 97.
COc1cc(N2CCOCC2)ccc1/C=C1\C(=O)NC(=O)N(C2CCCCC2)C1=O was read as DNA FID counter -24, dFosB activator 3, MEKK2mut PB1 HTS -1, MEKK3 PB1 HTS 130*, MEKK2wt PB1 HTS 105, MEKK2wt confirm 96, MEKK2mut confirm -1 and MEKK3 confirm 98.
COc1ccc(CNC(=O)CCC(=O)N2C[C@H]3C[C@H](C2)c2cccc(=O)n2C3)cc1OC was read as DNA FID counter -1, dFosB activator -8, MEKK2mut PB1 HTS -2, MEKK3 PB1 HTS 97 and MEKK2wt PB1 HTS 98.
Screening Fc1ccc(C(OCCN2CCCC2)c2ccc(F)cc2)cc1 returned DNA FID counter 11, dFosB activator -7, MEKK2mut PB1 HTS -1, MEKK3 PB1 HTS 99 and MEKK2wt PB1 HTS 107.
Screening N#CC(C#N)=C(N)c1cccnc1 returned DNA FID counter 1, dFosB activator -2, MEKK2mut PB1 HTS -45, MEKK3 PB1 HTS 46*[inhibitor], MEKK2wt PB1 HTS 57, MEKK2wt confirm 98, MEKK2mut confirm -6 and MEKK3 confirm 97.
For CCc1ccc(NP(=O)(Oc2ccccc2F)Oc2ccccc2F)cc1 the results were DNA FID counter -10, dFosB activator -20, MEKK2mut PB1 HTS -27, MEKK3 PB1 HTS 1.0*[inhibitor], MEKK2wt PB1 HTS -3.0*[inhibitor], MEKK2wt confirm 100, MEKK2mut confirm -7 and MEKK3 confirm 102.
For C=CCN1C(=O)/C(=C/c2cc(C)n(-c3ccccn3)c2C)C(=O)NC1=S the results were DNA FID counter -7, dFosB activator -5, MEKK2mut PB1 HTS -2, MEKK3 PB1 HTS 94, MEKK2wt PB1 HTS 61*[inhibitor], MEKK2wt confirm 96, MEKK2mut confirm -2 and MEKK3 confirm 100.
Screening C1=C(c2c[nH]c3ccccc23)CCNC1 returned DNA FID counter -1, MEKK2mut PB1 HTS 99*, MEKK3 PB1 HTS 107, MEKK2wt PB1 HTS 173*, MEKK2wt confirm 122, MEKK2mut confirm 8 and MEKK3 confirm 105.
`c1ccc(CCCN2CCN(CCOC(c3ccccc3)c3ccccc3)CC2)cc1` gave dFosB activator 2, MEKK2mut PB1 HTS 8, MEKK3 PB1 HTS 108, MEKK2wt PB1 HTS 162*, MEKK2wt confirm 130, MEKK2mut confirm 27 and MEKK3 confirm 103.
Fc1ccc(C(OCCN2CCN(CCCc3ccccc3)CC2)c2ccc(F)cc2)cc1 was read as dFosB activator 6, MEKK2mut PB1 HTS 26*, MEKK3 PB1 HTS 112, MEKK2wt PB1 HTS 235*, MEKK2wt confirm 187, MEKK2mut confirm 41 and MEKK3 confirm 109.
COC(=O)C1=CO[C@@H](C)[C@@H]2CN3CC[C@@]4(C(=O)Nc5ccccc54)[C@@H]3C[C@H]12 was read as DNA FID counter -50, dFosB activator -3, MEKK2mut PB1 HTS 3, MEKK3 PB1 HTS 102 and MEKK2wt PB1 HTS 101.
